# High-throughput results as filed in PubChem.
# Only some compounds are listed: those with a hit (about 2.2% of all), similar ones and a draw of the others.
# CHT block – inhibits the human high affinity choline transporter; 310,000 compounds, 0.86% hits; B-score at 10 µM; Q9GZV3; CHT-expressing cells, membrane potential dye, choline response; hits give low values; AID 488975;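 active = B-score over 3 SD under the library average, and starting fluorescence ratio not unusually high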;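 also: choline stimulus applied at its EC90 after an EC20 pre-addition; B-score computed on integrated fluorescence ratio after choline addition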
# Target sequence (Q9GZV3 whole entry, looked up): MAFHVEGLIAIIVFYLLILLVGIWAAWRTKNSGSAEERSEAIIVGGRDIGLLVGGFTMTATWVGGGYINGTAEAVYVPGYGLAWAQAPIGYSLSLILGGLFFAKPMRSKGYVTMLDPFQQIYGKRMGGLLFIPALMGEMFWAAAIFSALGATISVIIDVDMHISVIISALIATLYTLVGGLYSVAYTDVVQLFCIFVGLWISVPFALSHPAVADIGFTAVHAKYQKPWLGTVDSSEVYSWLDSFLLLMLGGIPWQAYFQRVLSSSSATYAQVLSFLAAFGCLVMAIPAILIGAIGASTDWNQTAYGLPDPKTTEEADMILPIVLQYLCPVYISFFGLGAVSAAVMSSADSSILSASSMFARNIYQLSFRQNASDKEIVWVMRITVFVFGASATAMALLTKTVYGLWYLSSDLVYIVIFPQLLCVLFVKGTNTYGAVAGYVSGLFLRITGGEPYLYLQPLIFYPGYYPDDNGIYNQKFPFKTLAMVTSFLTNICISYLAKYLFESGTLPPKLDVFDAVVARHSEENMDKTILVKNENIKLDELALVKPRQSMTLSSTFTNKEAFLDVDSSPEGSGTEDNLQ
# CHT PAM – human CHT allosteric activation. Q9GZV3. CHT-expressing cells, membrane potential dye, choline EC20; hits give high values; LV-AA mutant CHT in HEK293 cells. B-score at 10 µM. 310,000 compounds, 0.49% hits. AID 488977;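 active = initial fluorescence not abnormally high and integrated response B-score, plate-corrected, over 3 SD above library mean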
# AI-2 QS modul – modulates the Vibrio harveyi AI-2 quorum sensing system | Vibrio harveyi JMH597 AI-2 luminescence/OD600 ratio, 9 h; hits give low values; strain lacks LuxN and CqsS sensors; 0 = neutral-control median | activity change, % at 7.5 µM | 300,000 compounds, 0.4% hits; in the data active = activity change below about -75%, passing the limit was not always enough;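 also: luminescence divided by OD600 gain over 9 h not by final OD600 alone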
# VLA-4 inh – inhibition in a human VLA-4 binding assay. P13612. VLA-4 expressing cells, ligand binding flow cytometry. inhibition, % (about 7 µM as worked out from the volumes in the protocol). 330,000 compounds, 0.2% hits; in the data active = inhibition above about 50%
# HIF activator – HIF pathway transcriptional activation. U2OS HRE-luciferase reporter, luminescence; normalized: DMSO 0%, desferrioxamine 100%. activation, % at 7.5 µM (by protocol). 300,000 compounds, 0.32% hits. AID 1910;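 active = mean activation of at least 10% of the iron chelator positive control signal, with at least half of replicates also reaching 10%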
# Platelet DG rel – platelet dense granule release activity | human platelet-rich plasma, SFLLRN dense granule ATP release, luminescence | inhibition, %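 (compounds screened at 7.5 µM in platelet-rich plasma)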 | 300,000 compounds, 0.22% hits;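 active = mean replicate score, as percent of positive control, at or above 50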
# Starred values were filed as active, the others as inactive; i = inactive; nt = not tested or not shown.
SMILES,CHT block,CHT PAM,AI-2 QS modul,VLA-4 inh,HIF activator,Platelet DG rel
O=C(N/N=C/c1cccnc1)c1ccc([N+](=O)[O-])cc1,i,6.82*,12.1,7.3,-0.2,5.9
O=C(NCc1ccc2c(c1)OCO2)C1CCC(CNS(=O)(=O)c2ccccc2)CC1 (centres undefined),i,i,0.2,3.3,-0.2,61.1*
Cc1ccn2c(NC(=O)C(C)(C)Oc3ccc(Cl)cc3)c(-c3cccs3)nc2c1,-7.94*,i,-2.1,14.8,1.2,-1.2
COc1cc2c(cc1OC)-c1cc(Nc3ccccc3Br)nc(=O)n1CC2,i,i,31.0,1.7,3.1,93.6*
CCOc1ccc(C(=O)NCC2CCCO2)cc1OCC (centres undefined),i,i,13.3,-2.9,11.3*,-1.5
COc1ccc(N=C2O/C(=C/c3sc(=S)n(CC4CCCO4)c3O)N=C2C#N)cc1 (centres undefined),i,i,16.7,-274.6,-0.3,3.9
O=C(CSCc1cccc(Br)c1)N/N=C/c1ccc2c(c1)OCO2,i,i,26.5,-7.4,0.4,-0.2
COc1ccc(O)c(/C=N/NC(=O)c2ccc(CSc3nc(C)cc(C)n3)cc2)c1,i,i,52.5,-11.5,29.0*,-5.3
CCOC(=O)c1c(C)[nH]c2cc(Br)c(OC)cc12,i,i,11.6,2.4,nt,nt
CC(C)c1ccc(NS(=O)(=O)c2ccc3c(c2)NC(=O)CO3)cc1,i,i,-84.8*,-14.4,0.0,0.0
CC(C)(C)NC(=O)CN(Cc1cccs1)C(=O)CNS(=O)(=O)c1ccc(F)cc1,i,i,8.1,-5.1,0.5,0.5
Cc1ccccc1NC(=S)NNc1ncc(C(F)(F)F)cc1Cl,i,i,7.9,-9.2,0.3,-2.3
CC(=O)/C=C/n1c(=S)oc2ccccc21,i,i,-96.3*,-22.0,-5.2,-8.7
COc1ccc(C(=O)N/N=C/c2cc(Br)ccc2O)cc1OC,i,i,-17.8,5.6,39.5*,-1.2
O=C(CN1CCCC1)Nc1ccc(-c2nc3cc(NC(=O)CN4CCCC4)ccc3o2)cc1,i,i,15.4,1.5,12.6*,8.2
NNc1nc2c(Cl)ccc(Cl)c2s1,i,i,16.6,3.2,0.3,-12.0
Cc1ccsc1C(=O)Nc1nc2ccccc2[nH]1,i,i,3.0,1.7,-1.7,100.1*
C/C(=N\Nc1ncnc2sc(C)c(C)c12)c1ccccn1,i,i,-88.0*,i,95.8*,-12.4
Cc1ccc(C2c3c(C)nn(-c4ccc([N+](=O)[O-])cc4)c3N=C3C(=O)Nc4ccccc4N32)cc1 (centres undefined),-6.25*,i,10.5,4.7,-1.8,6.5
CCCC1(CCC)NC(=O)N(CC(=O)Nc2ccc(Cl)c(S(=O)(=O)N3CCOCC3)c2)C1=O,nt,nt,nt,-3.6,nt,nt
CCN(CCn1cccn1)Cc1cn[nH]c1-c1ccc(-c2ccccc2)cc1,i,i,6.4,26.8,0.4,0.1
CCOc1ccccc1N1CCN(C(=S)NC(=O)C23CC4CC(CC(C4)C2)C3)CC1,i,i,1.8,-1.8,404.4*,0.8
CSc1nc2cc(C)nn2c(-c2ccccc2)c1C#N,i,i,15.7,3.8,-0.9,6.3
CC(C)OP(=O)(OC(C)C)C(Nc1ccc([N+](=O)[O-])cc1)c1cccc([N+](=O)[O-])c1 (centres undefined),i,i,8.1,7.3,-0.9,-5.7
CN(C)S(=O)(=O)c1cccc(NC(=O)COC(=O)c2cccn2C)c1,i,i,-32.3,2.7,0.4,0.1
SMILES,CHT block,CHT PAM,AI-2 QS modul,VLA-4 inh,HIF activator,Platelet DG rel
Cc1cc(F)ccc1NS(=O)(=O)c1c(C(=O)N2CCOCC2)c(C)n(C)c1C,i,i,6.9,4.0,0.3,0.7
CCN(CC)C(=O)C1CCN(Cc2ccc(OCc3ccccc3)c(OC)c2)CC1,i,i,11.0,15.9,-0.1,1.4
COc1ccc2nc(NC(=O)c3ccoc3C)sc2c1,i,i,-1.2,-3.3,-0.1,91.4*
Cc1ccc(N2CC(NS(=O)(=O)c3cccs3)CC2=O)cc1 (centres undefined),i,i,11.4,11.5,-0.4,9.3
CCCn1c(C(O)c2ccc3c(c2)OCO3)nc2ccccc21 (centres undefined),i,i,13.4,21.2,0.0,1.5
O=C(C[C@H]1C/C=C\CC[C@H](Cc2ccc(F)cc2)C(=O)OC[C@@H](Cc2c[nH]c3ccccc23)NC1=O)NCCO,nt,nt,nt,4.4,nt,nt
COC(=O)c1ccc2c(c1)C(C)(C)C(/C=C/c1ccccc1O)=[N+]2C,i,7.22*,nt,i,-2.9,19.5
Nc1ccc(N2CCCCC2)c2nonc12,-7.62*,i,11.0,-9.2,0.6,2.8
OCCOCCn1c(-c2ccccc2)nc(=S)c2c1CCCC2,i,6.41*,11.9,1.3,0.1,3.9
Oc1c(C(c2ccc(Cl)cc2)N2CCCC2)cc(Cl)c2cccnc12 (centres undefined),i,i,-120.6*,-21.1,2.9,-6.1
S=C(NCc1cccnc1)Nc1ccc(Oc2ccccc2)cc1,i,i,-3.7,-8.5,-0.2,-3.6
COc1ccccc1C(=O)NCCC(=O)OCC(=O)Nc1ccc(S(N)(=O)=O)cc1,nt,nt,nt,5.8,nt,nt
CCOc1cc(C(=O)N(CC)CC(=O)Nc2c(F)cccc2F)ccc1OCC(=O)N1CCCCC1,i,i,31.1,-10.9,-0.4,-12.2
CCCCc1ccc(N=N/C(C(=O)Nc2ccc(NC(C)=O)cc2OC)=C(/C)O)cc1,i,i,17.3,-1.9,-0.4,3.6
CCN(CCn1cccn1)Cc1cn[nH]c1-c1cccc2ccccc12,i,i,25.4,-1.7,-0.4,59.5*
COc1ccc(N2CC(C(=O)N3CCN(C(=O)c4ccco4)CC3)CC2=O)cc1 (centres undefined),i,i,12.0,11.4,0.2,1.4
C#CCSc1nnc(-c2ccc([N+](=O)[O-])cc2)o1,i,i,26.1,2.7,0.6,-0.5
COc1cc(OC)c(C(=O)OCC(=O)NCCC2=CCCCC2)cc1OC,i,i,17.2,-4.5,0.1,3.5
CC(C)N1CCC2(CC1)N=C(c1ccc3c(c1)OCO3)CC(c1cc(Cl)ccc1O)N2 (centres undefined),-6.89*,i,-50.9,1.0,2.9,5.8
CCN(CC)c1ccc(/C=N/NC(=O)c2cccc(S(=O)(=O)Nc3ccccc3OC)c2)c(O)c1,i,i,-8.5,7.2,91.5*,-4.8
CCCCOC(=O)c1ccc(NC(=S)NC(=O)c2c(Br)c(C)nn2C)cc1,i,i,2.7,-2.5,40.7*,3.0
Cc1ccc(S(=O)(=O)N2CCN(C(=O)c3ccc(N4CCCCC4)c([N+](=O)[O-])c3)CC2)cc1,i,i,7.0,20.4,-0.5,2.6
CN(C(=O)CSc1ncnc2scc(-c3ccccc3)c12)C1CCS(=O)(=O)C1 (centres undefined),i,i,8.1,-18.2,-0.2,-1.0
